Source: PubChem (NMMLSC)
CIT2 TOR yeast: alters CIT2-GFP fluorescence in TOR pathway yeast screen. S. cerevisiae CIT2-GFP strain, flow cytometry, 3 h; 100 means same as DMSO wells. GFP response vs DMSO, % at 10 µM. hit rate 0.065% among 320,000;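 active = GFP response relative to DMSO above a set limit, near the screen mean plus 3 SD, cut at about 150% in these data; inconclusive = Fewer than 70 cells measured for a yeast strain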;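 also: ratio of well median GFP fluorescence to mean of DMSO wells on the plate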
RPL19A TOR yeast: yeast TOR pathway RPL19A-GFP modulation. S. cerevisiae RPL19A-GFP strain, flow cytometry, 3 h; hits give low values. percent response vs DMSO, % at 10 µM. hit rate 0.3% among 330,000. AID 2025;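 active = percent response vs DMSO below 50%; inconclusive = fewer than 70 events counted for the yeast strain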;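 also: median channel GFP fluorescence of the barcoded RPL19A-GFP strain; ratio of sample median GFP to plate DMSO average so 100% = DMSO; lower means less RPL19A-GFP as with rapamycin TOR inhibition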
AGP1-GFP MLPCN: alters AGP1-GFP fluorescence in TOR pathway yeast screen. GFP response vs DMSO, % at 10 µM. S. cerevisiae AGP1-GFP multiplex flow cytometry, 3 h; GFP as percent of DMSO wells. hit rate 0.02% among 320,000. AID 2066;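 active = GFP response relative to DMSO above a set limit, near screen average plus 3 SD, cut at about 150% in these data; inconclusive = fewer than 70 cells counted for the yeast strain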;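 also: median GFP channel fluorescence of the gated AGP1 strain per well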
MEP2-GFP yeast: yeast TOR pathway MEP2-GFP modulation; S. cerevisiae MEP2-GFP strain, flow cytometry GFP, 3 h; 100% = DMSO control level; GFP response vs DMSO, % at 10 µM; hit rate 0.51% among 330,000;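 active = GFP response versus DMSO above a set limit, roughly screen mean plus 3 SD, cut at about 180% in these data; inconclusive = fewer than 70 cells counted for a yeast strain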;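 also: median GFP fluorescence of the barcode-gated MEP2-GFP cells per well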
LAP4 TOR yeast: modulators of TOR pathway LAP4-GFP in S. cerevisiae | S. cerevisiae LAP4-GFP multiplex, flow cytometry GFP, 3 h; median GFP as percent of DMSO wells | GFP response vs DMSO, % at 10 µM | hit rate 0.34% among 320,000;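 active = GFP response vs DMSO above a set limit, about the screen mean plus 3 SD, cut at about 150% in these data; inconclusive = under 70 cell events counted for the yeast strain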
LAP4-GFP pick2: second confirmation of modulators of TOR reporter LAP4-GFP in yeast; S. cerevisiae LAP4-GFP strain, flow cytometry GFP, 3 h; GFP response vs DMSO, % at 10 µM; shares compounds with LAP4 TOR yeast; hit rate 20% among 590;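 active = GFP signal as percent of the solvent control above about 150%, meaning raised reporter expression, limit read from the data; inconclusive = fewer than 70 cells counted in the well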;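 also: ratio of well median GFP fluorescence to plate DMSO mean so 100% = DMSO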
MEP2 cherry2: reconfirmed MEP2-GFP TOR pathway modulator in yeast. shares compounds with LAP4 TOR yeast. S. cerevisiae MEP2-GFP strain, flow cytometry GFP, 3 h. GFP response vs DMSO, % at 10 µM. hit rate 10% among 590;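 active = GFP signal above 150% of the solvent control wells, that is a rise of more than half; inconclusive = fewer than 70 yeast cells counted in the well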;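 also: median channel GFP fluorescence of all gated yeast cells per well; ratio of median GFP to plate DMSO average so 100% = DMSO level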
RPL19A-GFP pick2: yeast RPL19A-GFP TOR reporter modulation, second cherry pick; S. cerevisiae RPL19A-GFP strain, flow cytometry GFP, 3 h; hits give low values; 100% means same as DMSO wells; GFP response vs DMSO, % at 10 µM; hit rate 3% among 590; shares compounds with LAP4 TOR yeast;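 active = under 65% GFP response relative to DMSO; inconclusive = yeast strain with under 70 measured events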;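 also: median GFP channel fluorescence per well over the all cells gate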
CIT2-GFP pick2: second confirmation of modulators of TOR reporter CIT2-GFP in yeast. S. cerevisiae CIT2-GFP strain, flow cytometry GFP, 3 h; DMSO control wells read 100%. AID 2624. GFP response vs DMSO, % at 10 µM. shares compounds with LAP4 TOR yeast. hit rate 8% among 590;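 active = GFP response vs DMSO above about 150%, limit read from the data; inconclusive = fewer than 70 events counted for a yeast strain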;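 also: median green fluorescence per well over all gated yeast cells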
AGP1 GFP CP2: yeast AGP1-GFP TOR reporter modulation, second cherry pick; shares compounds with LAP4 TOR yeast; percent response vs DMSO, % at 10 µM; S. cerevisiae AGP1-GFP strain, flow cytometry GFP, 3 h; AID 2643; 590 tested, under 10 active;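 active = over 150 percent of DMSO response; inconclusive = yeast strain measured with under 70 events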;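 also: median GFP channel fluorescence over all cells without mother daughter split; sample median GFP divided by mean DMSO control so 100% equals DMSO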
s288c autofluor: compound is autofluorescent in yeast s288c cells; 610 tested, under 10 active; fluorescence change (kMESF span) at 33 µM; shares compounds with LAP4 TOR yeast; AID 2757; S. cerevisiae s288c, 520 nm autofluorescence, flow cytometry, 3 h; hits give high values; zero means same as solvent-only cells;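 active = fluorescence span over the dose series, or activity score, above about 33, limit read from the data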
Numbers without * were called inactive; ? = inconclusive; . = no result shown. Compounds with a hit are over-represented: about 0.92% of the library has one in this group of screens.

SMILES	CIT2 TOR yeast	RPL19A TOR yeast	AGP1-GFP MLPCN	MEP2-GFP yeast	LAP4 TOR yeast	LAP4-GFP pick2	MEP2 cherry2	RPL19A-GFP pick2	CIT2-GFP pick2	AGP1 GFP CP2	others
CCCCCCCCC/C(=N\O)c1ccccn1	104	84	87	104	228*	.	.	.	.	.	s288c autofluor=-0.2
COc1ccc(/C=C/C(=O)C2C(=O)C=C(C)OC2=O)cc1O (stereo unspecified)	90	99	96	92	185*	.	.	.	.	.	s288c autofluor=-0.2
O=C(Cn1cnc2ccccc2c1=O)c1cccs1	98	93	93	97	94	.	.	.	.	.
Oc1oc(-c2ccccc2)nc1C=Nc1ccccc1	97	101	95	115	120	.	.	.	.	.
Cc1ccc(S(=O)(=O)N2CCOCC2)cc1NC(=O)COC(=O)CCc1c[nH]c2ccccc12	102	101	96	101	99	.	.	.	.	.
CCO[C@H]1OC(C(=O)N2CCOCC2)=C[C@@H](c2cn(C(C)=O)c3ccccc23)[C@@H]1CCCO	111	74	120	507*	223*	99	96	100	103	100
COc1ccc([C@@]2(C(C)C)ON(c3ccccc3C(F)(F)F)C2=O)cc1	104	96	97	93	106	118	106	104	106	97	s288c autofluor=-0.2
Cc1ccc(S(=O)(=O)Nc2ccc(C(OC(=O)c3ccccc3[N+](=O)[O-])(C(F)(F)F)C(F)(F)F)cc2)cc1	101	100	96	102	86	.	.	.	.	.
COc1ccc(C(=O)Nc2nnc(SCC(=O)NC3CC3)s2)cc1	104	103	110	105	94	.	.	.	.	.
Cc1cc(/C=C2/SC(=S)N(c3cccc(Cl)c3)C2=O)c(C)n1-c1cccnc1	120	107	106	154	154*	.	.	.	.	.	s288c autofluor=3.5
COc1ccc(C(C(=O)NC(C)(C)C)N(C(=O)CCC(=O)Nc2cc(C)on2)c2ccc3c(c2)OCCO3)cc1 (stereo unspecified)	108	106	110	105	103	.	.	.	.	.
Cc1ccc(NN2C(=O)C=CC2=O)cc1	99	104	105	102	96	.	.	.	.	.
COc1cccc2oc3cc(C#CC4(O)CCCCC4)ccc3c(=O)c12	64	94	81	94	127	.	.	.	.	.
O=C(Nc1ccc(NC(=O)c2ccco2)cc1)c1ccco1	97	99	91	87	76	.	.	.	.	.
O=C(CN(C1CCCCC1)S(=O)(=O)c1ccc(Cl)cc1)N1CCOCC1	96	54	48	150	90	99	100	98	99	97
Cc1ccc2nc(/C(C#N)=C/c3ccccc3C(=O)O)[nH]c2c1	109	103	104	105	96	.	.	.	.	.
COc1ccc(NC(=O)CC(C)=O)c(OC)c1	.	.	.	.	.	100	93	101	104	98
CCN1/C(=C/C(C)=C/c2sc3ccccc3[n+]2CC)Sc2ccccc21	61	50	69	102	188*	.	.	.	.	.	s288c autofluor=2.1
